RE007 growth inh: qHTS Assay for Inhibitors of the HIV-1 protein Vpr. S. pombe RE007 Vpr strain, BacTiter-Glo ATP luminescence, 24 h. Potency, µM (series often up to 92.2 µM), for inactives: top-dose activity change, negative = less growth, usual class: inhibitors. 0.21% of 360,000 active. AID 651644, 2012; active = well fitted falling curve with a large enough effect; inconclusive = small, poorly fitted or top-dose-only effect; inactive = no such curve, though single readings can be large or run the other way; also: nearly all actives have a fitted effect of over 50% in size
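Fission yeast strain RE007, carrying one chromosomally integrated HIV-1 vpr copy, was seeded at OD 0.01 in PMG+AL medium with 23 nL pinned compound. After 24 h at 30 °C and 99% humidity, viability was read by BacTiter-Glo luminescence.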
Lassa entry inh: qHTS for Inhibitors of binding or entry into cells for Lassa Virus | Lassa virus pseudotype entry inhibition, cell reporter | Potency, µM (top dose mostly 37.9 µM), inactives show at the top dose activity change, negative = inhibition, hits mostly inhibitors | 1.2% of 300,000 active; calls by dose curve; tested in HEK293 cells; also: nearly all actives have a fitted effect of over 50% in size
MARV entry inh: qHTS for inhibitors of binding or entry into cells for Marburg Virus; Marburg virus pseudotyped entry inhibition, cell reporter; Potency, µM (series often up to 37.8 µM), for inactives: at the highest dose activity change, negative = inhibition, usual class: inhibitors; 1.8% of 300,000 active; AID 540276, 2011; calls by dose curve; tested in HEK293 cells
FMDV inh: High Throughput Screening for Foot and Mouth Disease Virus Antivirals | FMDV antiviral cell-based qHTS | Potency, µM (top dose mostly 57.9 µM), inactives show at the highest dose activity change, negative = inhibition, most hits filed as inhibitors | 1.2% of 410,000 active; calls by dose curve; tested in HEK293T cells; also: read-out not given here; nearly all actives have a fitted effect of over 45% in size
Sm TGR inh: qHTS Assay for the Inhibitors of Schistosoma Mansoni Peroxiredoxins. Potency, µM (top dose mostly 114 µM), inactives show at the highest dose activity change, negative = inhibition, usual class: inhibitors. purified TGR, DTNB reduction, TNB absorbance 405 nm. Schistosoma mansoni thioredoxin glutathione reductase (TGR), Q962Y6. 3% of 360,000 active; also: nearly all actives have a fitted effect of over 60% in size
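Kinetic colorimetric format: TGR-catalysed, NADPH-driven DTNB reduction monitored via TNB absorbance. Enzyme dispensed at 20 nM; compound exposure 15 min at room temperature before reaction start.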
HCV inh: qHTS Assay for Inhibitors of Hepatitis C Virus (HCV). 3.4% of 340,000 active. Potency, µM (highest dose often 41.8 µM), for inactives: top-dose activity change, negative = inhibition, usual class: inhibitors. AID 651820, 2012. Huh7.5.1 HCVcc-Cre infection, luciferase reporter, 44 h
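Reporter virus HCVcc-Cre (~0.5 moi) infects cells exposed to compound; seeding density 1,000 cells/well with 4 h settling beforehand. Luminescence, 15 sec read, taken 44 h post-infection following a 15 min RT substrate incubation.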
An asterisk follows results filed as active; ? = inconclusive; · = no result given; ! = not confirmed by another sample; [ ] = dose if it differs, or a comment. Most compounds without a hit are left out; they make up all but 7.2% or so of the library. Unless noted, calls follow the shape of the dose curve; as a rule, active = well fitted curve in the direction sought with a large enough effect; inconclusive = small, poorly fitted or top-dose-only effect, or another doubt; inactive = no such curve, though single readings can be large; an effect the other way counts as inactive or inconclusive. % is scaled to controls: 0 for no effect and ±100 for the full control effect; potency is read from the fitted curve at half-maximal effect.

SMILES	RE007 growth inh	Lassa entry inh	MARV entry inh	FMDV inh	Sm TGR inh	HCV inh
CCC(=O)NC(c1ccccc1OC)c1ccc2cccnc2c1O (configuration not stated)	-3.6%	?	4.61µM*	-15.2%	-15.9%	2.51µM*
COc1ccc(S(=O)(=O)Cc2ccc(C(=O)NCc3cccnc3)o2)cc1	-1.3%	·	·	?	35.5µM*	-23.2%
COc1ccc(-c2ccc(C(=O)NCC3CCOCC3)c3occc23)c(C)c1	36.4%	·	·	?	·	·
Cc1ccc(-c2nnn3c2nc(N2CCC(C)CC2)c2ccccc23)cc1	·	22.2%[46.1 µM]	4.4%[46.1 µM]	35.1%	-0.7%	·
COC(=O)c1cn[nH]c1NC(=S)Nc1ccc(Cl)c(Cl)c1	-1.4%	?	?	-47.3%	0.0%	-28.1%
Cc1ccc(-c2csc(N(CCCN3CCOCC3)C(=O)c3ccco3)n2)cc1	9.7%	?	?	·	21.6%	11.2µM*
COC(=O)c1ccccc1NC(=O)Cn1c(=O)n(CCCCC(=O)NCc2ccc3c(c2)OCO3)c(=O)c2ccccc21	·	-10.0%[46.1 µM]	-1.1%[46.1 µM]	-15.5%	-1.8%	·
Fc1ccc(Nc2nc(-c3ccncc3)nc3ccccc23)cc1F	-7.0%	6.3%[46.1 µM]	7.08µM*	?	-17.1%	11.2µM*
CCOC(=O)C1=C(O)c2ccccc2C(=O)/C1=C\c1ccc(C)cc1	?	?	?	28.2µM*	3.55µM*	1.5%
C=CCOc1ccccc1OCC(O)CNC(C)C (configuration not stated)	6.0%[18.4 µM]	·	·	-12.1%	-2.8%	1µM*
COCC(C)NC(=O)c1cc(S(=O)(=O)N2CCCCC2)ccc1N1CCOCC1 (configuration not stated)	-0.9%	0.2%	-3.1%	-12.7%	1.9%	19.6%
C#CCCc1ccccc1/C=[N+](/C)[O-]	-14.4%	·	·	23.1%	11.2µM*	2.3%
COC(=O)[C@H](CCSC)NC(=O)Cn1cc(C)c(=O)[nH]c1=O	2.6%	·	·	-10.6%	·	0.501µM*
COc1cc(C#Cc2c(-c3cncn3C)n(C)c3ccc(Br)cc23)cc(OC)c1	?	·	·	?	·	1.12µM*
CC(C)C1Cc2c(C#N)c(N)sc(=S)c2CO1 (configuration not stated)	-0.6%	15.3%	0.9%	-27.2%	10µM*	-13.1%
Cc1ccc(NC(=O)C2CCN(c3ncnc4c3nc3n4CCCCC3)CC2)nc1	-6.6%	·	·	?	5.9%	12.6µM*
Cc1ccc(C)c(NC(=O)Cc2nc(CNCC(C)C)cs2)c1	-25.7%	-0.4%	7.94µM*	0.0%	?	7.2%
O=[N+]([O-])c1ccc(/C=C2\CCC(C3=CCCC3)=C2N2CCOCC2)cc1	?	-0.8%	-11.2%	-15.4%	31.6µM*	-4.8%
COc1ccc2cc1Oc1ccc(cc1)C[C@H]1c3cc(c(OC)cc3CCN1C)Oc1c(OC)c(OC)cc3c1[C@H](C2)N(C)CC3	-2.9%	·	·	-22.6%	-1.6%	?
CCOc1ccccc1NC(=O)C(=O)NCCc1sc(-c2cccc(F)c2)nc1C	·	-0.3%[46.1 µM]	·	-19.6%	-0.6%	·
CCOC(=O)c1c(N2C(=O)CC(Sc3ccccc3C(=O)O)C2=O)sc(C)c1C (configuration not stated)	-10.5%	·	·	-22.3%	4.47µM*	2.6%
CC(=O)N1c2ccc(C)cc2Sc2c1ccc1ccccc21	42.0%	?	?	-22.5%	·	-9.9%
O=C(C(Cc1ccccc1)N1C(=O)C2C3C=CC(C3)C2C1=O)N1CCCCC1 (configuration not stated)	1.9%	13.7%	-4.8%	4.8%	0.0%	1.4%
Cc1ccc(CNC(=O)C2CCN(Cc3nc(-c4cccc(Br)c4)oc3C)CC2)cc1	·	?	·	-2.6%	1.3%	·
CCCOC(=O)c1ccc(Oc2c(-c3ccc(OCC)cc3O)n[nH]c2C)cc1	-8.9%	?	?	·	28.6%	?
SMILES	RE007 growth inh	Lassa entry inh	MARV entry inh	FMDV inh	Sm TGR inh	HCV inh
COc1ccc(/C=N/NC(=O)c2ccccc2Cl)cc1CSc1nc2ccccc2s1	8.1%	13µM*	?	8.7%	5.0%	?
CCOC(=O)c1ccc(Nc2c(-c3ccc(OC)cc3)nc3nc[nH]n23)cc1	·	?	·	?	8.4%	·
CC(C)(C)C#CC(CCc1ccccc1)OS(N)(=O)=O (configuration not stated)	·	·	·	·	28.2µM*	·
COc1ccc([C@]23Cc4cc(C#N)ccc4[C@H](O2)c2c(cc(C)n(-c4ccccc4)c2=O)O3)cc1	·	·	2.3%[14.2 µM]	·	·	·
COCCNC(=O)c1ccc(CS(=O)(=O)c2ccccc2OC)o1	11.0%	25.8%[46.1 µM]	?	-1.2%	31.6µM*	9.2%
COc1cc(=O)n2c(c1C(=O)N(C)Cc1nonc1C)CCN(Cc1cccc3ccccc13)CC2	·	·	·	-5.4%	·	·
CCc1ccc(OCC(=O)N/N=C(\C)c2ccc(O)cc2O)cc1	5.1%	?	?	-0.5%	23.7%	11.2µM*
CC(C)(C)c1cc(C(=O)NNc2ccc(OC(F)(F)F)cc2)n(Cc2ccccc2)n1	32.6%	?	?	?	1.0%	?
Cc1oc(-c2ccccc2NC(=O)c2cccnc2)nc1CNC(=O)C1CCCCCN1C (configuration not stated)	·	·	·	-22.2%	·	·
CCOC(=O)c1ccc(-n2c(C)ccc2C)cc1	2.6%	-2.8%	4.7%	2.4%	28.2µM*	32.3%
CCOc1ccc(NC(=O)N2CC=C(c3c[nH]c4ccccc34)CC2)cc1	·	-25.9%[46.1 µM]	·	-19.0%	-2.7%	·
COc1ccc(CCNC(=O)CN2C(=O)COc3ccccc32)cc1OC	·	?	·	-11.4%	6.8%	·
CCCCn1c(SCN2C(=O)c3ccccc3C2=O)nc2cc(S(N)(=O)=O)ccc21	21.4%	1.2%	?	-6.8%	-11.0%	21.3%
NS(=O)(=O)c1ccc(N=Nc2c(O)[nH]c3ccc(C(=O)NCCCn4ccnc4)cc23)cc1	·	3.15µM*	·	·	·	·
Cc1cc(Br)ccc1NC(=O)C(NS(=O)(=O)c1cccs1)c1ccccc1 (configuration not stated)	·	2.9%[46.1 µM]	?	?	6.4%	·
COc1cccc(-c2nn(-c3ccccc3)cc2C(=O)n2nnc3ccccc32)c1	15.5%	-0.5%	10.8%	39.8µM*	4.0%	?
COC(=O)[C@@H]1CCCN1C(=O)c1cnn(-c2nccc(-c3cc(C)sc3C)n2)c1C1CC1	·	·	·	29.5%	·	·
COc1ccccc1NC(=O)C1CCC(CNS(=O)(=O)c2ccc3c(c2)CC(C)N3C(C)=O)CC1 (configuration not stated)	·	?	·	31.6µM*	-0.6%	·
CCN(CC)S(=O)(=O)c1ccc(Cl)c(NC(=O)COc2ccc(OC)cc2[N+](=O)[O-])c1	-7.2%	6.1%	?	0.0%	-4.6%	2.0%

Source: PubChem BioAssay (National Center for Advancing Translational Sciences (NCATS))
